Reference: PubChem BioAssay AID893 (National Center for Advancing Translational Sciences (NCATS), 2007)
Values joined by “and” are separate entries in the source; they are usually repeats but may differ in a detail not shown here. Equal entries are not always repeated. Out of some 75,000 compounds screened, about 5,700 (7.6%) were called active. A call without a number means that no potency is given here. Not shown: some 7% with an inconclusive outcome. Calls come from the whole dose curve; as a rule, active = well fitted inhibition curve with a large enough effect; inconclusive = small, poorly fitted or top-dose-only effect; inactive = no such curve, though single readings can be large or run the other way. The full list was thinned out, with actives kept by preference.

Biological target: 3-hydroxyacyl-CoA dehydrogenase type-2 (Homo sapiens) (UniProt Q99714)
Assay: qHTS Assay for Inhibitors of HSD17B4, hydroxysteroid (17-beta) dehydrogenase 4; note: nearly all actives have a fitted effect of over 70% in size
Conditions: recombinant HSD17B10, NADH fluorescence kinetic; series mostly up to 57.1 µM
Text: Assay Overview: NIH Molecular Libraries Screening Centers Network [MLSCN] NIH Chemical Genomics Center [NCGC] Structural Genomics Consortium [SGC] Grant number: None HADH2: Hydroxyacyl-Coenzyme A dehydrogenase, type II, was supplied by researchers at the Structural Genomics Consortium, Oxford University lab (PI Udo Oppermann). The mitochondrial enzyme 17-hydroxysteroid dehydrogenase type 10 (HSD17-10) previously classified as type II hydroxyacyl-CoA dehydrogenase (HADH2) catalyzes the NAD+ dependent oxidation of a variety of substrates including acyl-CoAs, androgens and neurosteroids as well as bile acids(Shafqat N, Marschall HU, Filling C, et al. Biochemical Journal. 2003;376(Pt 1):49-60). […] The enzyme was produced by E.coli fermentation as His-tagged recombinant for the purpose of X-ray structure determination, and had been mass-spectrometry characterized. Inhibition of HADH2 activity was screened by utilizing beta-hydroxybutyryl coenzyme A as an electron donor and NAD+ as an electron acceptor/cofactor. An increase in the fluorescence intensity due to conversion of NAD+ to NADH was used to measure the enzyme activity.
Assay Protocol: Buffer: 100 mM Tris-HCl pH 9.0, containing 0.01 % Tween-20. Reagents/Controls: Buffer in columns 3 and 4 as negative control (no enzyme). Substrate/cofactor solution: 1 mM NAD+ and 90 uM beta-hydroxybutyryl coenzyme A (Sigma-Aldrich, St. Louis, MO) final concentrations dispensed throughout the plate. Enzyme: 20 nM HADH2 final concentration in columns 1, 2, 5-48. Column 1 is neutral (100% activity). Column 2 contained titration of apomorphine (Sigma-Aldrich, A 4393, PubChem CID 2215, top concentration 500 uM, then 1:2 dilution in duplicate) Assay Steps: Three uL of enzyme were dispensed to 1536-well Greiner black solid bottom plates. Compounds and controls (23 nL) were transferred via Kalypsys PinTool. The plates were incubated for 15 min at room temperature, and then 1 uL of substrate/cofactor solution was added to start the reaction. The plates were immediately transferred to and read every 30 seconds for 4 min on ViewLux High-throughput CCD imager (Perkin-Elmer) using 360 nm excitation and 450 nm emission fluorescence protocol. The fluorescence intensity difference between the last and the first time points was used to compute reaction progress.
Potency is the fitted concentration of half-maximal effect.

SMILES	Potency	activity change, negative = inhibition
Cc1cc(Cl)c(S(=O)(=O)NCC2CCCO2)cc1OCC(N)=O (stereo unspecified)	inactive	
CC1CCCCC1NC(=O)CSc1nnc(N)s1 (stereo unspecified)	inactive	
CN(C)C(=O)/N=N\C(=O)N(C)C	inactive	
CCOC(=O)CSc1nc2c(c(=O)n(C)c(=O)n2C)n1Cc1ccccc1F	inactive	
COCCCNC(=O)COc1cc(C)c(Cl)c(C)c1	inactive	
CCOC(=O)NCc1ccc2c(c1)OCO2	inactive	
COc1ccccc1CCn1c(=O)c(-c2cn(C)c3ccccc23)nc2cncnc21	inactive	
COc1ccc(S(=O)(=O)N(CCCN2CCCC2=O)Cc2cc3c(C)ccc(C)c3[nH]c2=O)cc1	inactive	
CNC(=O)CSc1nnc(CCc2ccccc2)n1-c1ccccc1	inactive	
C=CCc1cccc2cc(C(=O)OCC)c(=O)oc12	31.6 µM (active)	
COC(=O)CCNc1ccc2c(c1)OCCO2	inactive	
Cc1ccc(-n2ncc3c2ncn2nc(-c4ccco4)nc32)c(C)c1	25.1 µM (active)	
COc1ccc(-n2c(=O)c(C)nc3cnc(N4CCOCC4)nc32)cc1	inactive	
CC(=O)N1[C@H](C)C=C[C@]1(Cc1ccccc1)C(=O)NCc1ccccn1	inactive	
O=C(CCCN1C(=O)C2C3C=CC(C3)C2C1=O)N1CCN(c2ccccc2)CC1 (stereo unspecified)	inactive	
CCc1ccc2oc(-c3ccc(N)cc3)nc2c1	25.1 µM (active)	
CC1OC(OCC2OC(Oc3c(-c4ccc(O)c(O)c4)oc4cc(O)cc(O)c4c3=O)C(O)C(O)C2O)[C@@H](O)C(O)C1O (stereo partly specified)	inactive	
CC1CCCC(N2CCN(C(=O)c3ccc(F)cc3)CC2)C1 (stereo unspecified)	inactive	
CCOC(=O)C1CCCN(C(=O)CN(c2ccc(OC)cc2)S(=O)(=O)c2c(C)noc2C)C1 (stereo unspecified)	inactive	
O=C(N1CCOCC1)N(Cc1ccccc1)c1ccccn1	inactive	
O=c1ccc2cc(S(=O)(=O)N3CCN(c4ccccc4)CC3)ccc2o1	inactive	
O=C(O)CCC(=O)NCc1ccc2[nH]c3c(c2c1)CCCC3	inactive	

SMILES	Potency	activity change, negative = inhibition
CCc1c(C)sc(NC(=O)c2ccc(Br)o2)c1C(=O)OC	31.6 µM (active)	
Cc1ccc(NC(=O)C2CCCN(S(=O)(=O)c3c(C)noc3C)C2)c(C)c1 (stereo unspecified)	inactive	
CCCCCN(C(=O)NC(=O)Nc1ccccc1C)S(C)(=O)=O	inactive	
CC1=C2C(=O)OC(c3ccoc3)C2(C)CCC1 (stereo unspecified)	inactive	
COc1ccccc1-c1nc(N2CCN(C)CC2)c2ccccc2n1	inactive	
CC(C)(C)NCC[C@@H](O)c1cc(C(F)(F)F)nc2c(C(F)(F)F)cccc12		3.93% [at 11.4 µM] (inactive)
Cn1c(=O)c(CCc2ccccc2)nc2cnc(Nc3ccccc3)nc21	inactive	
O=C(c1ccco1)N1CCC[C@@]2(CCN(c3ccccc3)C2)C1	inactive	
CC(c1cccnc1)N(CCN(C)C)C(=O)Nc1ccc(Cl)c(Cl)c1 (stereo unspecified)	inactive	
O=S(=O)(c1ccccc1)N1CCC2(CC1)CN(Cc1nccs1)C2	inactive	
O=C(C1CCN(CC2CCCCC2)CC1)N1CCCC1	inactive	
Cc1c2cn[nH]c(=O)c2c(C)n1Cc1ccc(F)cc1	inactive	
Cc1c(S(=O)(=O)O)oc2c1C(=O)C(=O)c1c-2ccc2c1CCCC2(C)C	10 µM (active)	
CC1CC[C@@]23CCC4(C)[C@@]5(C)CCC6C(C)(C)C(O)CC[C@@]6(C)C5C=C[C@@]4(OC2=O)C3C1C (stereo partly specified)	inactive	
CC1CCN(Cc2nc3c(c(=O)n(C)c(=O)n3C)n2CCc2ccccc2)CC1	inactive	
Cc1occc1C(=O)Nc1nnc(C2CCCCC2)s1	inactive	
C=CCn1c(SCc2cc(C(=O)OC)c(C)o2)nnc1-c1ccncc1	inactive	
CCOC(=O)N1CCN(Cc2nc3c(c(=O)n(C)c(=O)n3C)n2Cc2ccccc2)CC1	inactive	
Cc1ccc(Oc2nc3ccccc3n3c(C)nnc23)cc1	inactive	
COc1ccc(OC)c(S(=O)(=O)Nc2ccccc2F)c1	inactive	
CCCc1[nH]nc2c1C(c1ccc(Br)s1)C(C#N)=C(N)O2 (stereo unspecified)	20 µM (active)	
COc1ccc(/C=C/NC(=O)Cc2ccc(OC)c(OC)c2)cc1		-1.94% [at 11.4 µM] (inactive) and 1.41% [at 11.4 µM] (inactive)

SMILES	Potency	activity change, negative = inhibition
CCCOc1ccccc1C1CC(=O)Nc2cc3c(cc21)OCO3 (stereo unspecified)	inactive	
C=CCSc1nc2c(c(=O)[nH]1)C(C(C)C)C(C#N)=C(N)O2 (stereo unspecified)	inactive	
CCS(=O)(=O)N1CCCC(C(=O)NCc2ccc(C)cc2)C1 (stereo unspecified)	inactive	
COc1ccc(C(=O)N2CCC3(CC2)CCN(c2ccccn2)CC3)cc1	25.1 µM (active)	
CC1(C)CC(=O)C(C=NCCC2=CCCCC2)=C(O)C1	31.6 µM (active)	
Cc1cc2nc(-c3ccc(NC(=O)c4cccnc4)cc3)oc2cc1C	inactive	
CN(C)CCCNC(=O)c1ccc2[nH]c3ccccc3c2c1	20 µM (active)	
CS(=O)(=O)N1CCN(C(=O)c2cc3ccccc3oc2=O)CC1	inactive	
CC(C)CCNC(=O)CCNS(=O)(=O)c1ccc(Cl)cc1	inactive	
Cc1nc2cnc(Nc3ccccc3)nc2n(Cc2ccc(F)cc2)c1=O	inactive	
CCCn1c(SCC(=O)N2CCc3ccccc32)nnc1-c1ccncc1	inactive	
CC(C)c1ccc(-c2nn[nH]n2)cc1	inactive	
Cc1cccn2c(=O)c3cc(C#N)c(=O)n(CCCN4CCOCC4)c3nc12	31.6 µM (active)	
CCCC(=O)Nc1cc(OCC)c(NC(=O)NC2CCCCC2)cc1OCC	inactive	
CCCC(Cl)CCCC(Cl)CCC(Cl)CCC(Cl)CCC(Cl)CCCC(Cl)CCC (stereo unspecified)	inactive	
O=C(CC1OC(=O)c2ccccc21)NC1CCCCC1 (stereo unspecified)	inactive	
CCOc1ccc(N=C2SC(C(=O)O)CC(=O)N2C)cc1 (stereo unspecified)	inactive	
Cn1c(=O)n(C)c(=O)n(CC(=O)N2CCCCC2)c1=O	inactive	
CCCn1c(=NC(C)=O)c(C(=O)OCC)cc2c(=O)n3ccccc3nc21	20 µM (active)	
Cn1c(CCN2CCCCCC2)nc2cc(NC(=O)Nc3ccccc3)ccc21	25.1 µM (active)	
CCC(C)NC(=O)C1CCC(=O)N1Cc1ccc(C)cc1 (stereo unspecified)	inactive	
CO[C@H]1COC(=O)[C@H](Cc2ccccc2)NC(=O)C/C=C\[C@@H](C)[C@H](OC)COC(=O)C/C=C\[C@@H]1C		-5.43% [at 11.4 µM] (inactive)
